Laboratory results reported in the OligoGym collection.

What follows are sequences tested against ZHX1 (assay: pooled miR-30 sensor sort-seq; sequence = guide strand). Conditions: shRNA.
Also: reference of the scale not given here.

Sequence	sensor-assay potency score (higher = more potent)
TAGACATACAGTATTAAACTGG	-0.456
TTTTTTTACATATCTTGCCTGT	-0.102
TAAATTAGTATGAACTTTCAGT	-0.00447
TAAGTATACATTTACTACGTGA	-0.517
TAACTATGTCTGTTCTAGCAAG	-1.35

The sequences below were run against ZIC5 in the same assay as above. Conditions: shRNA.

Sequence	sensor-assay potency score (higher = more potent)
TAGTAGGGCTTGTCACTGGTGT	-0.153
TTGGTGGTGGTGTAGCCCGAGA	-1.57
TGTCATATTCTGAAGCGGCTGG	0.253
TCGAATCTTGCAGTAGTAGGGC	0.408
ATGAGTACGCTTGTGGATCTTG	-0.744
TGTATGAGTACGCTTGTGGATC	-1.35
TCATCTTCAGTCTCAGAGGTGG	-0.487
TTGCAGATGAGCTCCTGCTTGA	-0.229
TTTGTCACAGCCTCGAATCTTG	-0.0738
TGAATCTTCATGTGCTTCCTCA	-0.349
TTGAGGTTGGTCACCTGAGGGG	-0.565

The sequences below were run against ZKSCAN4 in the same assay as above. Conditions: shRNA.

Sequence	sensor-assay potency score (higher = more potent)
TGAACTTTGAGCAAAACTCTTT	-0.0856
TTTATCACCATGAATCCTCTGA	0.54
TACCATTGCATCTTCTCTGCAG	0.382
TAGTCTGTATTTCACCACCAAG	-1.77
AACCTGGAGAACTCTATCGTGT	-0.756
TTCATGCTTGAACAGAGCCTTC	-1.41
TTGACTGGAGGCAAGTCCCTGC	0.176
TGAGCTGTGACTGAAGACCTTA	0.0781
TTTAGGTCCTACAACTTCCAGA	-0.127
TTCCACAGTCTTCACATTCATA	-1.13
TTCTGCTTTCTTTGTAACCTGC	-0.00454
TTCAATAAGACTTCTATTCCGT	0.355

Each sequence was assayed against ZMAT2 in the same assay as above. Conditions: shRNA.

Sequence	sensor-assay potency score (higher = more potent)
TTTCTCTTTCTTGTACGCTTTG	-0.653
TTTATTGGGAACTCAGGTGGGC	0.402
TTCTCTGATGTTTCTTTCCATT	-1.41
TTCCTCAAAATCATAATCCTTC	0.481
TTTCTTGTACGCTTTGGCCTTT	-0.519
TTCTTGTTGACCTCAAAACGTT	-0.905
TTCTTTTCTCTCTCTTCCGTGA	-0.461
AAAATCATAATCCTTCTGCTTC	-0.213
TTCTCTTTCTTGTACGCTTTGG	-0.566
TACCTCTGCAATCTGTGCCCTC	-0.418
TTGGATTCCAAGTCCACCTTGT	0.567
